# In PubChem BioAssay (EPA / NIEHS):
# Inconclusive results are not listed. Active and inactive are the calls of the source. The calls were made as follows, unless noted: active = hit-call score of the fitted dose curve at least 0.9, where 1 is the maximum; inconclusive = response in the unintended direction; inactive = score below 0.9.
# What was measured:
# Caspase-1 (Homo sapiens) = Caspase-1 (Homo sapiens) (UniProt P29466); test: NVS_ENZ_hCASP1: NovaScreen (NVS) Enzymatic Assay for human Caspase 1 (CASP1) (AID 2283132)
# Caspase-1 (Homo sapiens), sequence (P29466 whole entry, looked up): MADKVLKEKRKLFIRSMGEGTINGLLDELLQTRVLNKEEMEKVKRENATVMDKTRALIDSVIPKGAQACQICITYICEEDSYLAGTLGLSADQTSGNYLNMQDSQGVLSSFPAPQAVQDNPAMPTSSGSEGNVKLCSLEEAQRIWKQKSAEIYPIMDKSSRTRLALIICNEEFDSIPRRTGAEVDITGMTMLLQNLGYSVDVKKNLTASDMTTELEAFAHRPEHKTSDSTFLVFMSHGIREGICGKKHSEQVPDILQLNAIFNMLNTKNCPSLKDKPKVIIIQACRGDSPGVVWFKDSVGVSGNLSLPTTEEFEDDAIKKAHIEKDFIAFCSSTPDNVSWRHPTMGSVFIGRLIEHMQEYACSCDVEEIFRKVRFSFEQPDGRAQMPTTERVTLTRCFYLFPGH
# Procedure, shortened: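 Cell-free enzymatic assay with E. coli-expressed recombinant protein; fluorescence intensity read 1 hour after dosing. Single-concentration duplicate screen at 25 uM, then concentration-response up to 50 uM; activity fitted relative to DMSO, loss of signal meaning inhibition.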
# [1] = target: rat Monoamine Oxidase, MAO-B, Peripheral (MAOBP), Maob (gene 25750) (UniProt P19643); test: NVS_ENZ_rMAOBP: NovaScreen (NVS) Enzymatic Assay for rat Monoamine Oxidase, MAO-B, Peripheral (MAOBP) (AID 2283242)
# [2] = target: human Fibroblast Growth Factor Receptor 1 (FGFR1), FGFR1 (gene 2260) (UniProt P11362); test: NVS_ENZ_hFGFR1: NovaScreen (NVS) Enzymatic Assay for human Fibroblast Growth Factor Receptor 1 (FGFR1) (AID 2283159)
# human Fibroblast Growth Factor Receptor 1 (FGFR1), FGFR1 (gene 2260), sequence (P11362 whole entry, looked up): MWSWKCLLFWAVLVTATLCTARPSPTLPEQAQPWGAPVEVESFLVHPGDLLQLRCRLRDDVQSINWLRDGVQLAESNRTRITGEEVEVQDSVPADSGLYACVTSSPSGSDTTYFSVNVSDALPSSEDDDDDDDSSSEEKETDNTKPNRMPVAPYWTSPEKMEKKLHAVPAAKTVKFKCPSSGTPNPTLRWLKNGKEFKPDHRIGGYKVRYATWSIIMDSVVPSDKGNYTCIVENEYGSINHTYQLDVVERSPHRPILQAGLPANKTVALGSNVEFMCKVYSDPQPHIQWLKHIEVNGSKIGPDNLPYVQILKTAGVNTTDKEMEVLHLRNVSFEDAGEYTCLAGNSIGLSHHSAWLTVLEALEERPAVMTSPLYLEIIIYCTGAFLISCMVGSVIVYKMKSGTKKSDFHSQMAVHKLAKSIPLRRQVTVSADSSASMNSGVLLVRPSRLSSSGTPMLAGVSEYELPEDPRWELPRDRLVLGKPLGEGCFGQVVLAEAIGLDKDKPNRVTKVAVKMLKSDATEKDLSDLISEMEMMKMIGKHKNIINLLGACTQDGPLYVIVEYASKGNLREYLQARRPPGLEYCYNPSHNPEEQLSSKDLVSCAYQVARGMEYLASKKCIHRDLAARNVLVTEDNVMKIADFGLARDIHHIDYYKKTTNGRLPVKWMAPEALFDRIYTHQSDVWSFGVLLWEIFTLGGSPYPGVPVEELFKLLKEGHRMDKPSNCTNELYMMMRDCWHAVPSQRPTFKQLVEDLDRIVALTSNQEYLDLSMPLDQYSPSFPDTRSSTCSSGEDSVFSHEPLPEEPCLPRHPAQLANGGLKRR
# Procedure, shortened: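 Cell-free recombinant kinase with fluorescent substrate, product separated by electrophoretic mobility shift; read 1 hour after dosing, loss of signal relative to DMSO. Initial screen in duplicate at 25 uM, actives followed in concentration series.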
# [3] = target: human AMP-activated Protein Kinase, alpha 1 (AMPKa1), PRKAA1 (gene 5562) (UniProt Q13131); test: NVS_ENZ_hAMPKa1: NovaScreen (NVS) Enzymatic Assay for human AMP-activated Protein Kinase, alpha 1 (AMPKa1) (AID 2283130)
# human AMP-activated Protein Kinase, alpha 1 (AMPKa1), PRKAA1 (gene 5562), sequence (Q13131 whole entry, looked up): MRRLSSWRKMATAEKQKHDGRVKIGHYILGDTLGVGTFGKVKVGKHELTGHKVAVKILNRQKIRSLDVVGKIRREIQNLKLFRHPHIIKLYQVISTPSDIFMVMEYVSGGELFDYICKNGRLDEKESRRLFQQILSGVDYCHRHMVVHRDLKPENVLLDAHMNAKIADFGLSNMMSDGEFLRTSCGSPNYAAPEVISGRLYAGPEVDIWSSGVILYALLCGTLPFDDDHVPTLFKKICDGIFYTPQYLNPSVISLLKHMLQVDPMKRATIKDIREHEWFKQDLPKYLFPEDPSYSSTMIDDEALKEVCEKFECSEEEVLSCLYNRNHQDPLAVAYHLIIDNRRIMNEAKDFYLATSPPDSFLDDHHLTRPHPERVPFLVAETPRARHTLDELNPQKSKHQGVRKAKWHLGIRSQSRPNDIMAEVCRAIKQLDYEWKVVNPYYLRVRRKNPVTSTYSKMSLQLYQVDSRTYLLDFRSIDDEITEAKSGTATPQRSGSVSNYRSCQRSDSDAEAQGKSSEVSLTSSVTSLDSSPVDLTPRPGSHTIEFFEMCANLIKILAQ
# Procedure, shortened: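 Recombinant human AMPKα1 activity was measured cell-free by fluorescent substrate conversion with electrophoretic mobility-shift separation, 1 h after dosing. Duplicate single-point screening was at 25 uM; actives (≥30% inhibition) were retested in concentration-response up to 50 uM.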
# [4] = target: Protein deacetylase HDAC6 (Homo sapiens) (UniProt Q9UBN7); test: NVS_ENZ_hHDAC6: NovaScreen (NVS) Enzymatic Assay for human Histone Deacetylase 6 (HDAC6) (AID 2283164)
# Procedure, shortened: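 Recombinant human HDAC6 with fluorescent substrate, 1 h; product separated from substrate by electrophoretic mobility shift. Primary screen in duplicate at 25 uM; actives retested singly in concentration-response up to 50 uM, fitted relative to DMSO.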
# [5] = target: human p21 Activated Kinase 4 (PAK4), PAK4 (gene 10298) (UniProt O96013); test: NVS_ENZ_hPAK4: NovaScreen (NVS) Enzymatic Assay for human p21 Activated Kinase 4 (PAK4) (AID 2283189)
# human p21 Activated Kinase 4 (PAK4), PAK4 (gene 10298), sequence (O96013 whole entry, looked up): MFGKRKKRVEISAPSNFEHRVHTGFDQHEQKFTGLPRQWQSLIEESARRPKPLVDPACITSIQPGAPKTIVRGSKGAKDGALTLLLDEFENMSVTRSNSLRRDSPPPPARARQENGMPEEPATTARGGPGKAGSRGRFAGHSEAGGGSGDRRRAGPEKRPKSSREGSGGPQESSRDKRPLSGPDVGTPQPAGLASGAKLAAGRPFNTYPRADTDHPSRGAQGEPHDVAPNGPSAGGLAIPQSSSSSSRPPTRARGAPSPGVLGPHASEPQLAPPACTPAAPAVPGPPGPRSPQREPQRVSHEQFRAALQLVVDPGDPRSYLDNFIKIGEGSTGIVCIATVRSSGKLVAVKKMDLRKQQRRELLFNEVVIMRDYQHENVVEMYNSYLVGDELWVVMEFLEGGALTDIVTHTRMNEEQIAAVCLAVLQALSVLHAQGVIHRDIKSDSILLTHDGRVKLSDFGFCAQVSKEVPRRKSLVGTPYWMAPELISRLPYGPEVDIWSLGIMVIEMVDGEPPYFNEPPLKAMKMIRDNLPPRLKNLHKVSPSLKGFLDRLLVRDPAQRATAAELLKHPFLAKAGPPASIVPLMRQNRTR
# Procedure, shortened: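 Cell-free recombinant human PAK4 activity assay; fluorescent substrate and product separated by electrophoretic mobility shift, read 1 h after dosing. Initially tested in duplicate at 25 uM, relative to DMSO baseline.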
# [6] = system: guinea pig Atrionatriuretic Peptide Receptor A (ANPA), gene 100135578; test: NVS_GPCR_gANPA: NovaScreen (NVS) G Protein-Coupled Receptor Assay for guinea pig Atrionatriuretic Peptide Receptor A (ANPA) (AID 2283291)
# Procedure, shortened: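 Radioligand binding to guinea pig cerebellar membranes was measured after 1 h by filter-based scintillation counting. Chemicals were tested in duplicate at 25 uM, with hits run in concentration-response to a maximum of 50 uM. Binding loss was fitted against DMSO.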
# PPP2CA (gene 5515) = PPP2CA (gene 5515) (UniProt P67775); test: NVS_ENZ_hPPP2CA: NovaScreen (NVS) Enzymatic Assay for human Protein Phosphatase 2 Aatalytic subunit Alpha (PPP2CA) (AID 2283199)
# Procedure, shortened: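 Recombinant human PPP2CA with fluorescent substrate; product separated from substrate by electrophoretic mobility shift, read 1.33 h after dosing. Duplicate single-point at 25 uM, then singleton concentration-response up to 50 uM; loss of signal versus DMSO.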
# [7] = target: human Phosphatase and Tensin Homolog (PTEN), PTEN (gene 5728) (UniProt P60484); test: NVS_ENZ_hPTEN: NovaScreen (NVS) Enzymatic Assay for human Phosphatase and Tensin Homolog (PTEN) (AID 2283203)
# Procedure, shortened: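 Cell-free recombinant human PTEN with fluorescent substrate; product separated by electrophoretic mobility shift and read by fluorescence 1 h after dosing. Primary screen in duplicate at 25 uM, actives followed in concentration series versus DMSO.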
# [8] = target: human Protein Tyrosine Phosphatase Non-receptor Type 2 (PTPN2), PTPN2 (gene 5771) (UniProt P17706); test: NVS_ENZ_hPTPN2: NovaScreen (NVS) Enzymatic Assay for human Protein Tyrosine Phosphatase Non-receptor Type 2 (PTPN2) (AID 2283207)
# Procedure, shortened: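 Cell-free recombinant enzyme with fluorescent substrate, product separated by electrophoretic mobility shift; read 1 h after dosing. Primary screen single concentration (25 uM) in duplicate; actives followed in concentration series; loss of signal versus DMSO.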
# [9] = target: human Raf-1 Proto-Oncogene, serine/threonine Kinase (RAF1), RAF1 (gene 5894) (UniProt P04049); test: NVS_ENZ_hRAF1: NovaScreen (NVS) Enzymatic Assay for human Raf-1 Proto-Oncogene, serine/threonine Kinase (RAF1) (AID 2283216)
# Procedure, shortened: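 Cell-free recombinant kinase with specific fluorescent substrate, product separated by electrophoretic mobility shift; read 1 h after dosing. Primary screen at 25 uM in duplicate; hits then run in concentration-response up to 50 uM, fitted as loss of signal versus DMSO.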
# [10] = target: rat Corticotropin Releasing Factor Receptor (CRF), Crhr1 (gene 58959) (UniProt P35353); test: NVS_GPCR_rCRF: NovaScreen (NVS) G Protein-Coupled Receptor Assay for rat Corticotropin Releasing Factor Receptor (CRF) (AID 2283300)
# Procedure, shortened: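 Rat cortical membranes used as receptor source in a radioligand competitive displacement binding assay; scintillation read 2 h after dosing. Primary screen run in duplicate at 25 uM; loss of signal versus DMSO baseline indicates binding.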
# [11] = target: human Caspase 2 (CASP2), CASP2 (gene 835) (UniProt P42575); test: NVS_ENZ_hCASP2: NovaScreen (NVS) Enzymatic Assay for human Caspase 2 (CASP2) (AID 2283135)
# human Caspase 2 (CASP2), CASP2 (gene 835), sequence (P42575 whole entry, looked up): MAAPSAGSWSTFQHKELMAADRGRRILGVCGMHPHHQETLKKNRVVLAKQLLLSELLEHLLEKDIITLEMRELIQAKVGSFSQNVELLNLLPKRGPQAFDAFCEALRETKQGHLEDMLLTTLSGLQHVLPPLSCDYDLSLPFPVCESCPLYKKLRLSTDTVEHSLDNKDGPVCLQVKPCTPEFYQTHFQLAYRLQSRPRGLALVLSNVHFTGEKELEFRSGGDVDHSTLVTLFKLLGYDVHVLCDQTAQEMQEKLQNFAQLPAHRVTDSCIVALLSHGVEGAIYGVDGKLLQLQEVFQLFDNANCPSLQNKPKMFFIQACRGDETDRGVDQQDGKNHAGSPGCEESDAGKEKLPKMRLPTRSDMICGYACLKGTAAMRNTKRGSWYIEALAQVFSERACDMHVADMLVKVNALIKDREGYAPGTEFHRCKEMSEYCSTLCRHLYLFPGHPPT
# Procedure, shortened: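 E. coli-expressed enzyme in a cell-free protease assay, fluorescence read 1 h after dosing. Compounds at 25 uM in duplicate, with concentration-response up to 50 uM for hits; loss of signal against DMSO baseline.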
# [12] = target: bovine Gamma-Aminobutyric Acid Type A Receptor BDZ, alpha 1 site (GABARa1), GABRA1 (gene 780973) (UniProt P08219); test: NVS_LGIC_bGABARa1: NovaScreen (NVS) Ligand-Gated Ion Channel Assay for bovine Gamma-Aminobutyric Acid Type A Receptor BDZ, alpha 1 site (GABARa1) (AID 2283321)
# bovine Gamma-Aminobutyric Acid Type A Receptor BDZ, alpha 1 site (GABARa1), GABRA1 (gene 780973), sequence (P08219 whole entry, looked up): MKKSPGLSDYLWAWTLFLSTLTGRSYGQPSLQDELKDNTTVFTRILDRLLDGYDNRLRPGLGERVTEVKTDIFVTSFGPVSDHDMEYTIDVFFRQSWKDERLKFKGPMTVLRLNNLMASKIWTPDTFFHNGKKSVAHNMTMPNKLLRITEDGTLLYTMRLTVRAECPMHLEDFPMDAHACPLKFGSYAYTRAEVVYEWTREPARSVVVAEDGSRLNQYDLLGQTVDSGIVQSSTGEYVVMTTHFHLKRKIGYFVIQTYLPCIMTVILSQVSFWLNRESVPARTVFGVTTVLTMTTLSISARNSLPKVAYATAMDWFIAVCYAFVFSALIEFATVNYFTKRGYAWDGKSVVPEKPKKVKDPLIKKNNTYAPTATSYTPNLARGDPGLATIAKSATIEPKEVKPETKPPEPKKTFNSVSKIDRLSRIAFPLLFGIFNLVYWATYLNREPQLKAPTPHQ
# Procedure, shortened: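 Radioligand competition binding on bovine cortical membranes, 0.75 h, filter-based scintillation counting. Primary single concentration 25 uM in duplicate; actives rerun in concentration-response to 50 uM max. Loss of signal fitted versus DMSO.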
# [13] = target: human Ephrin type-A Receptor 2 (EphA2), EPHA2 (gene 1969) (UniProt P29317); test: NVS_ENZ_hEphA2: NovaScreen (NVS) Enzymatic Assay for human Ephrin type-A Receptor 2 (EphA2) (AID 2283155)
# human Ephrin type-A Receptor 2 (EphA2), EPHA2 (gene 1969), sequence (P29317 whole entry, looked up): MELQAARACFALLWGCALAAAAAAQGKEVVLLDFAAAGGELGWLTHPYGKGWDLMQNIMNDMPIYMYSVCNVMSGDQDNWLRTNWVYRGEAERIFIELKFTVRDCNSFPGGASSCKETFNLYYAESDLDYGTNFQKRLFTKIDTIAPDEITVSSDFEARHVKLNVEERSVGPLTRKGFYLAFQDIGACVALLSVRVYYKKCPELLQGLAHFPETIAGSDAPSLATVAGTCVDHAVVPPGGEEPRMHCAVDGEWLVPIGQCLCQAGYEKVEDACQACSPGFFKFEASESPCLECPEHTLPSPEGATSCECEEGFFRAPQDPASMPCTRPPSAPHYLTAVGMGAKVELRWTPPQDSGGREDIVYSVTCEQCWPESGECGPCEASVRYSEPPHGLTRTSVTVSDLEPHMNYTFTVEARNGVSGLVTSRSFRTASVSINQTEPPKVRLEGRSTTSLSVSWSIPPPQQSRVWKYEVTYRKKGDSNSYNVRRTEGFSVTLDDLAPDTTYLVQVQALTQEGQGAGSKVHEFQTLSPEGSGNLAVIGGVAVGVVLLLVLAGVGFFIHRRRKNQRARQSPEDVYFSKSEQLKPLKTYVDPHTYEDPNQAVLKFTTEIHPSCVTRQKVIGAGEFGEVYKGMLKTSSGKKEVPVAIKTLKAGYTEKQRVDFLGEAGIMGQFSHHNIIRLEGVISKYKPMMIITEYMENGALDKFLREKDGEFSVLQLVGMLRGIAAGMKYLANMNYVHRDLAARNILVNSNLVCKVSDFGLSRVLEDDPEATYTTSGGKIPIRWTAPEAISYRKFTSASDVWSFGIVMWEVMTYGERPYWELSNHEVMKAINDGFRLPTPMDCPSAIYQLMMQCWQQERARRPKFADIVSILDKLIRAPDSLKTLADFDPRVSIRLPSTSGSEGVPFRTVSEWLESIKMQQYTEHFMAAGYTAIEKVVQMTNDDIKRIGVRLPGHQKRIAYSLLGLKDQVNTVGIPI
# Procedure, shortened: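 Cell-free recombinant EphA2 kinase with specific substrate, 1 h, fluorescence with electrophoretic mobility-shift separation of substrate and product. Primary screen at 25 uM in duplicate; hits retested in singleton concentration-response up to 50 uM, referenced to DMSO.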
# [14] = target: rat Acetylcholinesterase (AChE), Ache (gene 83817) (UniProt P37136); test: NVS_ENZ_rAChE: NovaScreen (NVS) Enzymatic Assay for rat Acetylcholinesterase (AChE) (AID 2283233)
# rat Acetylcholinesterase (AChE), Ache (gene 83817), sequence (P37136 whole entry, looked up): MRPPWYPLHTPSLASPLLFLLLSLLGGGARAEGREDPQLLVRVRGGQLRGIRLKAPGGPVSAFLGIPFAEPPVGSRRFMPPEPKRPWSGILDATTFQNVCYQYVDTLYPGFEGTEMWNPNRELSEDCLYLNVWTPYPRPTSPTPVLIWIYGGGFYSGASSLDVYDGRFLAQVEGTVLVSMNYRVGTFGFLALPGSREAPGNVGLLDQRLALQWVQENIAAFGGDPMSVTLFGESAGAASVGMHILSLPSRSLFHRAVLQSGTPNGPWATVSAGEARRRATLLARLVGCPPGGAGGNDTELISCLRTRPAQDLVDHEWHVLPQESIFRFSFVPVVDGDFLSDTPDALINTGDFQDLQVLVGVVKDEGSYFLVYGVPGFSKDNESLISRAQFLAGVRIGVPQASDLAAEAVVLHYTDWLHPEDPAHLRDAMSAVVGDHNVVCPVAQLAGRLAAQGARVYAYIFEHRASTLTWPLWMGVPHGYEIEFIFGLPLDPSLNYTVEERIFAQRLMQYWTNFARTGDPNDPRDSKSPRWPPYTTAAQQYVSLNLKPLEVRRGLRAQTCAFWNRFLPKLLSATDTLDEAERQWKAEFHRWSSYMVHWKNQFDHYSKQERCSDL
# Procedure, shortened: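 Rat brain membrane acetylcholinesterase activity measured colorimetrically 0.33 h after compound addition, loss of signal relative to DMSO. Primary screen in duplicate at 25 uM; actives re-run as concentration-response with 50 uM top concentration.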
# [15] = system: rat Monoamine Oxidase, MAO-A, Central (MAOAC), gene 29253; test: NVS_ENZ_rMAOAC: NovaScreen (NVS) Enzymatic Assay for rat Monoamine Oxidase, MAO-A, Central (MAOAC) (AID 2283243);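 also: potency refers to inhibition seen as signal drop below DMSO baseline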
# Procedure, shortened: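 Rat brain tissue extract used as enzyme source in a cell-free radiometric assay, read by scintillation counting 1.5 hours after dosing. Loss of signal relative to DMSO baseline scored; primary screen at 25 uM in duplicate, actives followed up in concentration series.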
# [16] = CCTE_Harrill_HTTr_Apoptosis_PRF_DMEM_12hr: (Pilot) CCTE's 12-hour Apoptosis Assessment for the High-Throughput Transcriptomics (HTTr) Platform, in MCF-7 cells cultured in phenol red-free DMEM + 10% charcoal-stripped fetal bovine serum, Harrill Lab (AID 2283985; active = hit-call score of the fitted dose curve at least 0.9, where 1 is the maximum; inactive = score below 0.9)
# Procedure, shortened: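 MCF-7 cells in phenol red-free DMEM with 10% charcoal-stripped FBS, eight-point dilution series, 12 h exposure. Caspase-3/7 activation imaged by high content imaging with CellEvent Green reagent; bidirectional fit vs DMSO.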
# [17] = target: human Caspase 10 (CASP10), CASP10 (gene 843) (UniProt Q92851); test: NVS_ENZ_hCASP10: NovaScreen (NVS) Enzymatic Assay for human Caspase 10 (CASP10) (AID 2283133)
# Procedure, shortened: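 Recombinant human caspase-10 from E. coli, cell-free fluorogenic substrate assay read 1 h after dosing. Primary duplicate screen at 25 uM; hits (e.g. ≥30% inhibition) run singly in concentration-response up to 50 uM, normalised to DMSO.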
# [18] = target: human MET Proto-Oncogene, Receptor Tyrosine Kinase (MET), MET (gene 4233) (UniProt P08581); test: NVS_ENZ_hMet: NovaScreen (NVS) Enzymatic Assay for human MET Proto-Oncogene, Receptor Tyrosine Kinase (MET) (AID 2283180)
# Procedure, shortened: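 Cell-free MET kinase assay using recombinant protein and fluorescent substrate, with mobility-shift separation; read 1 h after dosing. Primary duplicate at 25 uM; actives in singleton concentration-response to 50 uM maximum. Signal loss versus DMSO.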
# [19] = target: human Protein Tyrosine Phosphatase Receptor Type C (PTPRC), PTPRC (gene 5788) (UniProt P08575); test: NVS_ENZ_hPTPRC: NovaScreen (NVS) Enzymatic Assay for human Protein Tyrosine Phosphatase Receptor Type C (PTPRC) (AID 2283212)
# Procedure, shortened: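 Yeast-extracted human PTPRC used in a cell-free colorimetric enzyme activity read-out, 1 h after dosing. Primary screen in duplicate at 25 uM; actives rerun in concentration-response up to 50 uM, DMSO as baseline.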
smiles,measurement,setting,value
CCc1cc(SCc2sc(-c3ccc(C(F)(F)F)cc3)nc2CN2CCN(c3ccc(OC)cc3)CC2)ccc1OCC(=O)O,AC50,Caspase-1 (Homo sapiens),46.1 µM (active)
same,outcome,[1],inactive
Nc1ccc(S(=O)(=O)c2ccc(N)cc2)cc1,outcome,[2],inactive
c1cc(-c2ccncc2)ccn1,outcome,[2],inactive
CCCCCCCCCCCCc1ccccc1,outcome,[3],inactive
same,outcome,[4],inactive
CC(C)(C)c1ccccc1,outcome,[3],inactive
same,outcome,[5],inactive
same,outcome,[6],inactive
CC1(C)NC(=O)NC1=O,outcome,[3],inactive
same,outcome,[5],inactive
O=C(OCCCCCOC(=O)c1ccccc1)c1ccccc1,outcome,[3],inactive
same,outcome,[5],inactive
same,outcome,PPP2CA (gene 5515),inactive
same,outcome,[7],inactive
same,outcome,[8],inactive
same,outcome,[9],inactive
same,outcome,[10],inactive
OC[C@H]1O[C@@](CO)(O[C@H]2O[C@H](CO)[C@@H](O)[C@H](O)[C@H]2O)[C@@H](O)[C@@H]1O,outcome,Caspase-1 (Homo sapiens),inactive
Cc1cccc2ccccc12,outcome,[11],inactive
C/C=C/C=C/C(=O)O,outcome,[3],inactive
same,AC50,[12],20.9 µM (active)
CCCCc1oc2ccccc2c1C(=O)c1cc(I)c(OCCN(CC)CC)c(I)c1,outcome,[13],inactive
same,outcome,[5],inactive
same,outcome,[14],inactive
same,AC50,[15],18.9 µM (active)
same,outcome,[16],inactive
CCCCCCCCCCCCCCOS(=O)(=O)O,outcome,[17],inactive
same,AC50,[18],18.5 µM (active)
same,AC50,[19],24.2 µM (active)
CC(=O)c1ccccc1,outcome,[13],inactive
same,outcome,[6],inactive
